# Test results taken from PubChem BioAssay (NCI).
# About 83,000 compounds went through this panel and 20% of them were active in at least one assay; those are over-represented in the sample as a whole.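 Note: values are percent growth. 100 is the growth of untreated cells, values between 100 and 0 indicate rising inhibition; between -100 and 0 indicates cell death.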 Active and inactive are the calls of the source.
# System: SK-MEL-28 melanoma
# Test: NCI-60 one-dose screen, 48 h (100 = growth as untreated, 0 = no growth, -100 = all killed)
# Details: 10 µM unless noted
# Experimental: Growth inhibition of the SK-MEL-28 human tumor cell line is measured as a screen for anti-cancer activity. Cells are grown in 96 well plates and exposed to the test compound for 48 hours. Compounds are tested at a single concentration, which is 10^-5 M for most compounds. The reported endpoint is percent growth (GI% or GIPRCNT), where numbers from 0 - 100% represent growth inhibition, and numbers from -100% - 0 represent cell death. For example, a value of 40 represents 60% growth inhibition. A value of 0 means no net growth occurred over the course of the experiment. A value of -40 indicates 40% of cells at the beginning of the experiment died by the end of the experiment. A value of -100 means all cells are dead at the end of the experiment.
# NCI-60 Human Tumor Cell Lines Screen was performed using the standard one-dose NCI protocol, which is described in more detail at https://dtp.cancer.gov/discovery_development/nci-60/default.htm.
# Compounds with GIPRCNT values below 10 were considered active. Activity score was based on GIPRCNT using the following formula: […]
# Score is 0 for GIPRCNT values of 100 or above, 50 for GIPRCNT values of 0, and 100 for GIPRCNT values of -100.
row,SMILES,growth
1,COc1ccc(-c2c(-c3ccccc3)noc2N)cc1OC,112% (inactive)
2,CCCOc1nc(SCCC)nc2c1cnn2-c1ccccc1,122% (inactive)
3,O=c1[nH]nc(-c2ccc(Br)cc2)cc1Cc1ccc(O)cc1,104% (inactive)
4,CC(=O)Nc1ccc(S(=O)(=O)NC2CCCCC2)cc1,98.3% (inactive)
5,CC(=O)N1N=C(c2cccc(Nc3ccncc3)c2)CC1c1ccccc1 (stereo not given),86.5% (inactive)
6,CCCCCN1C=C/C(=C\C(=O)N(C)c2cccc3ccccc23)c2ccccc21,107% (inactive)
7,CC1(C)NCCC[C@]2(C)[C@H]3CC=C4[C@@H]5C[C@@](C)(CO)CC[C@]5(C)CC[C@@]4(C)[C@]3(C)CC[C@@H]12,68.2% (inactive)
8,[O-][n+]1ccccc1CCN(O)CCc1cccc[n+]1[O-],116% (inactive)
9,Cn1c(COC(=O)N2CCCCC2)nc2c(N3CCOCC3)nc(-c3ccccc3)nc21,-96.8% (active)
10,CC1(C)CCCN1CCCN1c2ccccc2Sc2ccc(Cl)cc21,72% (inactive)
11,COc1cccc2c1C(=O)c1c(O)c3c(c(O)c1C2=O)C[C@@](O)(C(=O)CO)C[C@@H]3O[C@H]1C[C@H](N)[C@@H](O)[C@H](C)O1,-34.7% (active)
12,N/C(=N\N=C\c1cc2ccccc2s1)N/N=C/c1cc2ccccc2s1,106% (inactive)
13,Cc1ccc(S(=O)(=O)Nc2ccc(Cl)cc2)cc1,97.2% (inactive)
14,CCN(CC)CCCC(C)Nc1cc(-c2cccc(OC(F)(F)F)c2)nc2ccc(N3CCCC3)cc12 (stereo not given),-93% (active)
15,O=C(/C=C\c1ccc(OCCCCCC[P+](c2ccccc2)(c2ccccc2)c2ccccc2)cc1)c1ccc2c(c1)OCCO2,-0.666% (active)
16,Cc1ccccc1C(c1ccccc1)c1ccccc1C,103% (inactive)
17,Brc1ccc(C2CC(c3cccc(Nc4ccncc4)c3)=NN2c2ccccc2)cc1 (stereo not given),73.3% (inactive)
18,NC(=O)c1cccc(-c2ccccc2N2CCCCC2)c1,98.6% (inactive)
19,CC(C)C1C2=C(NCCN1C(=O)Cc1ccccc1)C(C)(C)N(Cc1ccccc1)C2=O (stereo not given),104% (inactive)
20,CC(=O)O[C@]1(C(C)=O)CC[C@H]2[C@@H]3C=C(Cl)C4=CC(=O)CC[C@]4(C)[C@H]3CC[C@@]21C,119% (inactive)

row,SMILES,growth
1,N#C/C(=C\c1ccc(Br)cc1)n1nnc2cccc(F)c21,49.5% (inactive)
2,CN1CCN(C(=O)[C@]2(C)CC[C@]3(C)CC[C@]4(C)C(=CC(=O)[C@@H]5[C@@]6(C)CCC(=O)NC(C)(C)[C@@H]6CC[C@]54C)[C@@H]3C2)CC1,101% (inactive)
3,Cc1nn(-c2ccccc2)c(N2CCOCC2)c1/C=N/N=c1\sc2ccccc2n1C,75.9% (inactive)
4,O=S(=O)(NCCNc1nccc(-c2c(-c3ccc(F)c(O)c3)nc3sccn23)n1)c1ccccc1,16.8% (inactive)
5,O=C1Nc2c(ccc(Cl)c2Cl)/C1=C/c1ccc([N+](=O)[O-])cc1,111% (inactive)
6,COc1ccccc1N1CCN(C(=O)c2ccc3nc(NC(=O)c4ccc(NCCc5ccccc5)c([N+](=O)[O-])c4)sc3c2)CC1,91.5% (inactive)
7,Cc1cn(-c2cc(C(=O)Nc3cccc(C#Cc4cccc5[nH]nc(N)c45)c3)cc(C(F)(F)F)c2)cn1,15.8% (inactive)
8,CCCNC(=O)Oc1ccc(/C(=C(\C)c2ccccc2)c2ccc(OCCN3CCCCC3)cc2)cc1,70.5% (inactive)
9,Cc1ccc2nc3c(cc2c1)CSc1nnc(-c2ccc[nH]c2=S)n1N3,103% (inactive)
10,c1ccc(CCSc2ncnc3nc[nH]c23)cc1,103% (inactive)
11,CCCCCCCCOc1ccc(/C=N/Nc2cc(C)nc3ccc(Cl)cc23)cc1,64.3% (inactive)
12,COc1ccc(C(=O)c2cc(C)c(OC)c(C)c2)c(OC)c1O,48.8% (inactive)
13,CCOC(=O)Oc1c(OC)cc(C(=O)O[C@@H]2C[C@@H]3CN4CCc5c([nH]c6cc(OC)ccc56)[C@H]4C[C@@H]3[C@H](C(=O)OC)[C@H]2OC)cc1OC,83.2% (inactive)
14,CCNC(=S)NNC(=O)c1cc2ccc1CCc1ccc(cc1)CC2,101% (inactive)
15,CCOC(=O)C1=C(C)NC(C)=C(C(=O)OCC)C1c1cc(Br)c(O)c(OC)c1,47.5% (inactive)
16,O=C(O)c1cn(C2CC2)c2cc(N3CCN(C(=O)C[n+]4cccc5ccccc54)CC3)c(F)cc2c1=O,56.8% (inactive)
17,CC(C)(C#N)N1CCN(c2ccccc2Cl)CC1,112% (inactive)
18,NC(=O)c1cccc(-c2cc(C(N)=O)ccc2Cl)c1,58.8% (inactive)
19,C=C(C)[C@@H]1CC[C@]2(C(=O)NCC(=O)OC)CC[C@]3(C)[C@H](CC[C@@H]4[C@@]5(C)Cc6c([nH]c7ccccc67)C(C)(C)[C@@H]5CC[C@]43C)[C@@H]12,95% (inactive)
20,Cc1cc(Nc2cccc(C(F)(F)F)c2)n2c(nc3ccccc32)c1C#N,54.8% (inactive)
